Assay results as given in ChEMBL document CHEMBL3433997, “St. Jude Leishmania screening dataset” (2016).

How the values were obtained:
Assay type in all cases: functional
[1] = molecular target: Solute carrier family 2, facilitated glucose transporter member 1 (Homo sapiens) (UniProt P11166); assay: ST_JUDE_LEISH: Cytotoxicity at 2uM final concentration against transgenic Leishmania Mexicana promastigotes LmGLUT1 that are glucose transport deficient and complemented with the human glucose transporter GLUT1. Activity is measured by DNA content using SYBR green in vitro
Chain of Solute carrier family 2, facilitated glucose transporter member 1 (Homo sapiens) (P11166 whole entry): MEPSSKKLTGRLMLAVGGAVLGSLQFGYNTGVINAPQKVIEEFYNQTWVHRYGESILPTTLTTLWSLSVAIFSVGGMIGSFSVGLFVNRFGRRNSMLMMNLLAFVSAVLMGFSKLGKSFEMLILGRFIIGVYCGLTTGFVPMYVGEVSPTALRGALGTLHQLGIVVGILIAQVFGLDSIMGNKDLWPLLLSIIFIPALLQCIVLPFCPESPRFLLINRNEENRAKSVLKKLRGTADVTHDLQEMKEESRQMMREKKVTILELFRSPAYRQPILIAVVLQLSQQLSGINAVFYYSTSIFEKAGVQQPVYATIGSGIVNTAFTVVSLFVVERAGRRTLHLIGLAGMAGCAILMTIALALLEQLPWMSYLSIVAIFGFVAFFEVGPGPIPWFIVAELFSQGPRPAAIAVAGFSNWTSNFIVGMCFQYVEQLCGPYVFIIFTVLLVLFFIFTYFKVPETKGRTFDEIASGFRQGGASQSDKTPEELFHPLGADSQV

[2] = molecular target: Hexose transporter 1 (Plasmodium falciparum) (UniProt O97467); assay: ST_JUDE_LEISH: Cytotoxicity at 2uM final concentration against transgenic Leishmania Mexicana promastigotes LmPfHT that are glucose transport deficient and complemented with the Plasmodium falciparum hexose transporter. Activity is measured by DNA content using SYBR green in vitro
[3] = molecular target: Glucose transporter (Leishmania mexicana) (UniProt O61059); assay: ST_JUDE_LEISH: Cytotoxicity at 2uM final concentration against transgenic Leishmania Mexicana promastigotes LmGT2 that are glucose transport deficient and complemented with the L. Mexicana glucose transporter 2. Activity is measured by DNA content using SYBR green in vitro

Row | Compound | inhibition [1] | inhibition [2] | inhibition [3]
1 | Cc1cccc2nc(-c3ccc(-c4cccc(NC(=O)c5cccc(C(N)=O)c5)c4)cc3)[nH]c12 | 3.55% | 3.07% | 2.8%
2 | N#Cc1cc(C(=O)c2cc(Br)ccc2O)cn(-c2cc(Cl)cc(Cl)c2)c1=O | -3.11% | 0.39% | -3.61%
3 | COc1cccc2cc(C(=O)N[C@@H](CC(C)C)C(=O)N[C@H](C=NN3CCOC3=O)Cc3ccccc3)oc12 | -0.71% | 0.23% | -0.91%
4 | Cc1ccccc1CNc1nccc(NCCC(=O)Nc2ccccc2)n1 | 4.53% | 2.1% | 0.01%
5 | Cc1cccc2nc(-c3ccc(-c4ccc(CN5CCN(CCN6CCOCC6)CC5)cc4)cc3)[nH]c12 | 6.69% | 8.97% | -1.08%
6 | CCN(CCCN1CCCCC1)c1cc(C)nc(Nc2ccc(Cl)c(C(F)(F)F)c2)n1 | 0.03% | -0.3% | -1.78%
7 | CCCCc1cc(NCc2ccncc2)nc(Nc2ccc(OC)cc2)n1 | 12.9% | 5.76% | 3.3%
8 | COc1ccc2nccc(NCC3(O)CCC(NCc4cc5c(cn4)OCCO5)CC3)c2n1 (stereo not drawn) | -1.99% | -1.9% | -2.58%
9 | COc1ccccc1NC(=O)Nc1ccc(-c2ccc(-c3nc4cccc(C)c4[nH]3)s2)cc1 | 3.53% | 1.17% | 1.64%
10 | CC(C)Cc1nc2nc(N)nc(N)c2cc1C(C)C | 1.84% | 4.17% | 1.5%
11 | Fc1ccc2[nH]c(-c3ccc(-c4ccc(CNCc5cnn(-c6ccccc6)n5)cc4)cc3)nc2c1 | 1.68% | -1.57% | -1.56%
12 | CN1CCCC(CN2CCN(Cc3cccc(-c4ccc(-c5nc6cc(F)ccc6[nH]5)cc4)c3)CC2)C1 (stereo not drawn) | 2.66% | 1.97% | 1.35%
13 | CCc1cc(Cc2cnc(N)nc2N)cc(CC)c1OC | 2.48% | 0.46% | -1.28%
14 | O=C(NCCCCN1CCC(c2ccc3c(c2OCc2ccncc2)CCCC3)CC1)c1ccc(NC(=O)c2ccc(Cl)cc2)cc1 | 2.33% | 2.42% | 1.29%
15 | O=C(/C=C/c1ccc(C(F)(F)F)cc1)NCCCCCN1CCN(C(=O)Nc2ccc(Cl)cc2)CC1 | 2.27% | 3.09% | 1.84%
16 | CCNc1cc(C)nc(Nc2ccc(NC(=O)c3ccc(OC)c(OC)c3)cc2)n1 | 5.48% | 1.84% | 2.34%

Row | Compound | inhibition [1] | inhibition [2] | inhibition [3]
17 | CC(Cc1ccc(NC(=O)c2ccc(CNCc3ccccc3)cc2)cc1)N(CCc1cccc(Cl)c1)C(=O)OC(C)(C)C (stereo not drawn) | 6.08% | 4.74% | 3.04%
18 | CCc1c[nH]c2c(N3CCCCC3=O)cc(C(=O)N[C@@H](Cc3ccccc3)[C@H](O)CNCc3cccc(OC)c3)cc12 | -0.8% | -2.31% | 0.87%
19 | COc1ccc2nccc([C@@H](O)CN3CCC(NC(=O)c4nc(Cl)c(Cl)c(N)c4Cl)CC3)c2c1 | -0.09% | -0.22% | 1.55%
20 | COc1cc(NC(=O)c2sc(-c3ccc(Cl)cc3)cc2NC(=O)c2cccc(N(C)C)c2)ccc1OCCN1CCCC1 | 0.3% | 0.22% | 0.53%
21 | O=C(Nc1cccc(-c2cc3ccccc3[nH]2)c1)C1CCN(Cc2ccccc2O)CC1 | 10.3% | 9.31% | 8.56%
22 | CCCNCc1ccc(-c2ccc(CN(CCOC)C(=O)[C@H]3CCCO3)cc2)nc1 | 4.56% | 4.55% | 4.1%
23 | Cc1cc(NC(=O)c2ccco2)ccc1OC1CCN(Cc2ccccc2)CC1 | 0.52% | 4.72% | 1.9%
24 | O=C(/C=C/c1ccc(Cl)c(Cl)c1)NCCCCCN1CCC(n2c(=O)[nH]c3ccccc32)CC1 | 8.14% | 7.32% | 7.73%
25 | O=C(Nc1ccc(C(=O)N(Cc2ccc3c(c2)OCO3)C2CCCC2)cc1)c1cccs1 | 1.03% | 0.69% | -2.85%
26 | CCNc1cc(C(=O)N[C@@H](Cc2ccccc2)[C@H](O)CNC23CCC(CC2)C3)cc(N2CCCCS2(=O)=O)c1 | 0.79% | -1.58% | 3.19%
27 | COC(=O)c1cccc(CNCc2cccc(-c3ccc(-c4nc5cc(C(F)(F)F)ccc5[nH]4)cc3)c2)c1 | 2.29% | 3.53% | 2.66%
28 | Cc1cccc2nc(-c3ccc(-c4cccc(CNCCc5ccncc5)c4)s3)[nH]c12 | 3.13% | 1.49% | 2.73%
29 | CCc1ccc(O)c(-c2cc(C(=O)Nc3cccnc3)[nH]n2)c1 | 1.69% | 0.53% | 2.29%
30 | C=CCOC(=O)N1CCC(CNCc2cccc(-c3cccc(-c4nc5cc(F)ccc5[nH]4)c3)c2)C1 (stereo not drawn) | 1.39% | 0.9% | -0.93%
31 | Cc1cccc(CCCNC(=O)CN(c2cccc(C(F)(F)F)c2)S(=O)(=O)c2ccc(C(F)(F)F)cc2)c1 | 5.38% | 4.48% | 4.63%
